HT1080 IDH1KD tx: qHTS for induction of synthetic lethality in tumor cells producing 2HG: qHTS for the HT-1080-IDH1KD cell line | 360,000 compounds, 2% hits | Potency, µM (doses to about 46.1 µM), for inactives: at the top dose activity, negative = toxicity, usual class: cytotoxic | HT-1080 IDH1 knockdown viability, ATP luminescence, 48 h;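 further: 0% = DMSO wells and -100% = cell-free medium wells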
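CellTiter-Glo luminescence after 48 h compound exposure at 37 degrees C of IDH1-knockdown HT-1080 cells in 5% FBS RPMI. %Activity scaled between DMSO wells and cell-free media wells, with curves fitted and assigned curve classes.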
TDP1 cell CPT: qHTS for Inhibitors of human tyrosyl-DNA phosphodiesterase 1 (TDP1): qHTS in cells in presence of CPT; 420,000 compounds, 12% hits; chicken DT40 Tdp1-/-;hTDP1 cells + 20 nM CPT, ATP luminescence, 48 h; Potency, µM (doses to about 46.2 µM), without a hit: at the highest dose activity change, negative = growth inhibition, most hits filed as inhibitors; further: nearly all actives have a fitted effect of over 55% in size
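Chicken DT40 Tdp1-/- cells complemented with human TDP1, 400 cells/well, exposed to compounds plus 20 nM camptothecin for at least 48 h at 37 C; viability read as ATP content by CellTiter-Glo luminescence.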
HT1080-NT tox: qHTS for induction of synthetic lethality in tumor cells producing 2HG: qHTS for the HT-1080-NT fibrosarcoma cell line. HT-1080-NT fibrosarcoma viability, CellTiter-Glo ATP luminescence, 48 h. Potency, µM (titrated, usually from 46.1 µM), inactives show at the highest dose activity, negative = less viability, most hits filed as cytotoxic. 360,000 compounds, 1.6% hits;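 further: NT is the 2HG producing partner of a matched IDH1 knockdown line; 0% = DMSO-treated cells and -100% = media-only wells without cells; nearly all actives have a fitted effect of over 55% in size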
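HT-1080-NT; 750 cells/well; 5% FBS RPMI; 48 h compound, 37 degrees C; CellTiter-Glo luminescence; curve fitting and curve-class assignment.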
KB-V1 cytotox: qHTS assay for MDR1-selective chemotherapeutics: Primary screen using the drug-selected MDR subline cells KB-V1; AID 1347076, 2019; KB-V1 MDR cells viability, CellTiter-Glo, 72 h; Potency, µM (series often up to 46.1 µM), actives largely listed as cytotoxic; 400,000 compounds, 3.4% hits; further: nearly all actives have a fitted effect of over 60% in size
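In this primary screen, KB-V1 cells overexpressing P-gp are incubated with library compounds (lowest to highest concentration) for 72 h at 37 degrees C before a luminescent ATP viability read.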
DT40 TDP1 no CPT: qHTS for Inhibitors of human tyrosyl-DNA phosphodiesterase 1 (TDP1): qHTS in cells in absence of CPT. 420,000 compounds, 15% hits. DT40 Tdp1-/- hTDP1 cells, no CPT, ATP luminescence, 48 h. Potency, µM (titrated, usually from 46.2 µM), inactives show at the highest dose activity change, negative = growth inhibition, hits mostly inhibitors. AID 686978, 2013; further: nearly all actives have a fitted effect of over 55% in size
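Growth of hTDP1-complemented DT40 Tdp1-knockout cells is measured by ATP luminescence after at least 48 hr compound exposure at 37 °C, with DMSO substituting for the 20 nM CPT used in the parallel screen.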
KB-3-1 tox: qHTS assay for MDR1-selective chemotherapeutics: Primary screen using the parental adenocarcinoma cell KB-3-1 | 400,000 compounds, 1.4% hits | KB-3-1 viability, CellTiter-Glo ATP luminescence, 72 h | Potency, µM (doses to about 46.1 µM), hits mostly cytotoxic; further: nearly all actives have a fitted effect of over 60% in size
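KB-3-1 cells, DMEM (no phenol red) + 10% FBS; compound by pin transfer, 72 h, 37 °C. Readout: CellTiter-Glo luminescence after 10 min. Data normalized, curve-fitted.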
* = called active by the depositor; ! = repeats disagree; [ ] = dose if it differs, or a comment. Shown are actives, neighbours in structure and some others; about 19% of the full set was active somewhere. The call rests on the fitted dose curve; in most records, active means well fitted curve in the direction sought with a large enough effect; inconclusive means small, poorly fitted or top-dose-only effect, or another doubt; inactive means no such curve, though single readings can be large; an effect the other way counts as inactive or inconclusive. Unless noted, on the % scale 0 is the no-effect control and ±100 the full control effect; potency means the concentration at half of the fitted maximal effect.

Screening NC(COCc1ccccc1)c1csc(Nc2cc(Oc3ccccc3)ncn2)n1 (stereo unspecified) returned HT1080 IDH1KD tx inconclusive, TDP1 cell CPT inconclusive, HT1080-NT tox 23µM*, KB-V1 cytotox inconclusive, DT40 TDP1 no CPT 26µM* and KB-3-1 tox inactive.
For COc1ccc2cc3cc(C(=O)N4CCN(c5cccc(Cl)c5)CC4)sc3nc2c1 the results were TDP1 cell CPT -2%, KB-V1 cytotox inconclusive, DT40 TDP1 no CPT -12% and KB-3-1 tox inactive.
`CS(=O)(=O)N1CCc2cc(S(=O)(=O)NCCNS(=O)(=O)c3ccc4c(c3)CCN4S(C)(=O)=O)ccc21` gave HT1080 IDH1KD tx inconclusive, TDP1 cell CPT 1%, HT1080-NT tox 12%, KB-V1 cytotox inactive, DT40 TDP1 no CPT 7% and KB-3-1 tox inactive.
Screening CCOc1cc(S(=O)(=O)NCc2ccccc2)c(OCC)cc1-n1cnnn1 returned HT1080 IDH1KD tx -6%, TDP1 cell CPT -5%, HT1080-NT tox 0%, KB-V1 cytotox inactive, DT40 TDP1 no CPT -10% and KB-3-1 tox inactive.
For O=C(CSc1nc(C2CC2)nc2ccccc12)Nc1ccccc1 the results were HT1080 IDH1KD tx 1%, TDP1 cell CPT -6%, HT1080-NT tox -14%, KB-V1 cytotox inactive, DT40 TDP1 no CPT inconclusive and KB-3-1 tox inactive.
Screening Cc1ccc(C2Cc3cc(O)c(O)cc3CN2)cc1 (stereo unspecified) returned HT1080 IDH1KD tx inconclusive, TDP1 cell CPT 15µM*, HT1080-NT tox inconclusive, KB-V1 cytotox inactive, DT40 TDP1 no CPT 16µM* and KB-3-1 tox inactive.
COc1cc(C=CC(=O)c2cc(OC)c(OC)c(OC)c2)cc(OC)c1OC was read as HT1080 IDH1KD tx 23µM*, TDP1 cell CPT 5.8µM*, HT1080-NT tox inconclusive, KB-V1 cytotox inconclusive, DT40 TDP1 no CPT 5.8µM* and KB-3-1 tox 6.5µM*.
For CCc1nc2c(OCC3COc4ccccc4O3)cccn2c1N(C)C(=O)c1cccc(OC)c1 (stereo unspecified) the results were HT1080 IDH1KD tx 0%, TDP1 cell CPT inconclusive, HT1080-NT tox -1%, KB-V1 cytotox inactive, DT40 TDP1 no CPT inconclusive and KB-3-1 tox inactive.
For Cc1c(C(=O)OCc2nnc(-c3ccccc3)o2)oc2ccccc12 the results were HT1080 IDH1KD tx 11%, TDP1 cell CPT -4%, HT1080-NT tox -1%, KB-V1 cytotox inactive, DT40 TDP1 no CPT -14% and KB-3-1 tox inactive.
Screening CCN(CC)C1CCN(C(=O)c2cnn(-c3nccc(-c4ccccc4OC)n3)c2-c2ccco2)C1 (stereo unspecified) returned TDP1 cell CPT -2%[9.04 µM] and DT40 TDP1 no CPT -25%.
Screening Cc1c(O)ccc(C(=O)CN2CCN(c3ccccc3)CC2)c1O returned HT1080 IDH1KD tx -1%, TDP1 cell CPT inconclusive, HT1080-NT tox 11%, KB-V1 cytotox inactive, DT40 TDP1 no CPT 23µM* and KB-3-1 tox inactive.
`CCc1ccc(C(O)(c2ccccc2OC)C(CN2CCOCC2)c2ccccc2)cc1` (stereo unspecified) gave HT1080 IDH1KD tx -16%, TDP1 cell CPT inconclusive, HT1080-NT tox -28%, KB-V1 cytotox inactive, DT40 TDP1 no CPT inconclusive and KB-3-1 tox inactive.
For O=C(CN1CCN(C/C=C/c2ccccc2)CC1)NC(=O)NC1CCCCC1 the results were HT1080 IDH1KD tx -7%, TDP1 cell CPT 2%, HT1080-NT tox -8%, KB-V1 cytotox inactive, DT40 TDP1 no CPT -12% and KB-3-1 tox inactive.
Screening O=C(C1CCCCC1)N1CCC2CC1c1cc(N3CCCCC3)ccc12 (stereo unspecified) returned HT1080 IDH1KD tx 3%, TDP1 cell CPT 18µM*, HT1080-NT tox 1%, KB-V1 cytotox inactive, DT40 TDP1 no CPT 21µM* and KB-3-1 tox inactive.
For O=[N+]([O-])c1cc([N+](=O)[O-])c2c(=Nc3ccccc3)n(-c3ccccc3)n(O)c2c1 the results were HT1080 IDH1KD tx inconclusive, TDP1 cell CPT 3.3µM*, HT1080-NT tox inconclusive, KB-V1 cytotox inactive, DT40 TDP1 no CPT 10µM* and KB-3-1 tox inactive.
Screening Cc1cc2nc(-c3nnnn3-c3c(C)cccc3C)c(=O)[nH]c2cc1C returned HT1080 IDH1KD tx 2%, TDP1 cell CPT inconclusive, HT1080-NT tox 2%, KB-V1 cytotox inactive, DT40 TDP1 no CPT 16µM* and KB-3-1 tox inactive.
CN1CCN(C(=O)c2cc3c(c(-c4cccc(C#CC(C)(C)O)c4)n2)[C@H](CCO)N(S(=O)C(C)(C)C)C3)CC1 (stereo partly specified) was read as HT1080 IDH1KD tx 17%, TDP1 cell CPT 2%, HT1080-NT tox 28%, KB-V1 cytotox inactive, DT40 TDP1 no CPT 6% and KB-3-1 tox inactive.
Screening Cc1cccc(N2CCN(C(=O)Cn3c(C)c4cnn(-c5ccccc5)c(=O)c4c3C)CC2)c1C returned TDP1 cell CPT 7.3µM*, KB-V1 cytotox inactive, DT40 TDP1 no CPT 5.8µM* and KB-3-1 tox inconclusive.
Screening CC(=O)Nc1ccc(S(=O)(=O)n2cnc3cc(C)c(C)cc32)cc1 returned HT1080 IDH1KD tx -14%, TDP1 cell CPT 8.2µM*, HT1080-NT tox inconclusive, KB-V1 cytotox inactive, DT40 TDP1 no CPT 18µM* and KB-3-1 tox inactive.
Screening CCOc1ccccc1C(=O)Nc1cc(-c2nc3cccnc3s2)ccc1C returned TDP1 cell CPT 8.2µM* and DT40 TDP1 no CPT 5.2µM*.
Screening Cc1ccccc1C(=O)Nc1ccnn1C1CCN(Cc2cccnc2)CC1 returned HT1080 IDH1KD tx 3%, TDP1 cell CPT 0%, HT1080-NT tox -2% and DT40 TDP1 no CPT 2%.
`O=C1NC2=C(C(=O)CCC2)C(c2ccc([N+](=O)[O-])cc2)N1` (stereo unspecified) gave HT1080 IDH1KD tx 3%, TDP1 cell CPT -3%, HT1080-NT tox 13%, KB-V1 cytotox inactive, DT40 TDP1 no CPT -1% and KB-3-1 tox inactive.
For O=C(CCN1CCc2ccccc2CC1)c1ccc2c(c1)OCCO2 the results were HT1080 IDH1KD tx -1%, TDP1 cell CPT 4.6µM*, HT1080-NT tox -3%, KB-V1 cytotox inconclusive, DT40 TDP1 no CPT 4.1µM* and KB-3-1 tox inactive.

Screening results as filed in PubChem.
